From PubChem BioAssay (NCI)
Several values for one entry are separate records, joined by “and”; a condition that tells them apart may be missing. Identical values can stand only once. Compounds without any hit were thinned out: in the full panel of roughly 83,000, 20% have a hit.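 A percent growth of 40 corresponds to 60% growth inhibition; 0 means no net growth; -100 means all cells died. Active threshold: below 10.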 A number with no mark means an inactive call. Activity calls are given as the source filed them.

Columns and labels:
Assay in all cases: NCI-60 one-dose screen, 48 h (100 = growth as untreated, 0 = no growth, -100 = all killed)
Conditions in all cases: 10 µM unless noted
DU-145 prostate = system: DU-145 prostate
K-562 leukemia = system: K-562 leukemia
MALME-3M melanoma = system: MALME-3M melanoma
MDA-MB-231 breast = system: MDA-MB-231 breast
RXF 393 renal = system: RXF 393 renal
SF-268 CNS = system: SF-268 CNS
SF-295 CNS = system: SF-295 CNS
SF-539 CNS = system: SF-539 CNS
UACC-257 melanoma = system: UACC-257 melanoma
M14 melanoma = system: M14 melanoma

Compound | growth (DU-145 prostate) | growth (K-562 leukemia) | growth (MALME-3M melanoma) | growth (MDA-MB-231 breast) | growth (RXF 393 renal) | growth (SF-268 CNS) | growth (SF-295 CNS) | growth (SF-539 CNS) | growth (UACC-257 melanoma) | growth (M14 melanoma)
COc1ccc2c(c1)CCNC21C(=O)Nc2c(Br)cc(Br)cc21 (stereo not given) | 110% | 98.8% | 88.3% | 74.7% | 133% | 100% | 103% | 94% | 100% | 97.7%
CCN(CC)/C([O-])=c1\cccc\c1=C1\N=C(c2ccccc2)N=C1[n+]1ccc(-c2ccccc2)cc1 | 102% | 96.7% | 92.7% | 100% | 104% | 102% | 100% | 89.1% | 92.9% | 89.6%
CCOC(=O)c1c(-c2ccc(OC)cc2)c(C#N)c2c(C#N)c(N)nn2c1N | 56.1% | 5.64% (active) | 30.8% | 28.4% | 59.7% | 40.2% | 28.2% | 25.1% | 49.9% | 34.2%
COc1ccc(CN2CCc3c(Cl)nc(N)nc3C2=O)c(OC)c1 | 20.8% [100 µM] | 14.8% [100 µM] | 27.8% [100 µM] | 6.36% [100 µM] (active) | -20.2% [100 µM] (active) | -22.4% [100 µM] (active) | 41.6% [100 µM] | -25.3% [100 µM] (active) | 25.5% [100 µM] | -70.8% [100 µM] (active)
Cc1nc(-n2[nH]c(=O)ccc2=O)sc1N=Nc1ccccc1 | 112% | 101% | 102% | 102% | 97.5% | 104% | 99.3% | 99.8% | 109% | 97.7%
N=C(N)SCc1c2ccccc2c(CSC(=N)N)c2ccccc12 | 63.9% | 35.3% | 71.3% | 103% | 99.7% | 55.5% | 66.7% | 84% | 119% | 68.4%
O=[N+]([O-])c1ccc(S(=O)Cc2ccccc2)c([N+](=O)[O-])c1 (stereo not given) | 79.3% and 70.5% | 25.9% | -61.7% (active) and -33.4% (active) | 74.6% and 82.1% | -36.6% (active) and -28.2% (active) | 86.6% and 88.5% | 95.9% | 90.7% and 46.3% | 37% and 69.3% | 55.8% and 31.7%
CCCN1C(=O)/C(=c2\sc3n(c2=O)NC2C(N=3)N(CC)C(=O)N2CC)c2ccccc21 (stereo not given) | 33.5% | 13.7% | 61.8% | 24.4% | -3.07% (active) | 70% | 39.6% | 1.12% (active) | 47.5% | 23.3%
COc1ccc(C2=C(CN)C(O)NC(=NCC(=O)c3ccc4ccccc4c3)N2)cc1 (stereo not given) | 107% | 102% | 101% | 103% | 112% | 94.1% | 98.4% | 90.8% | 91.3% | 95.1%
COc1cc(/C=C(/c2ccccc2)[N+](=O)[O-])c(OC)c2c1OCO2 | -87.4% (active) | 0.225% (active) | -49.6% (active) | -47.9% (active) | -79.8% (active) | 21.1% | 28.8% | -90.5% (active) | 17.3% | 11.9%
O=C(/C=C/c1ccc(F)cc1)Nc1ncc(Cc2ccc(F)cc2)s1 | 33% | 14% | 41.5% | 75.7% | 32.1% | 52.3% | 20.2% | 22% | 60.3% | 19.9%
C=CCN1C=CC(=O)[C@H](O[Si](C)(C)C(C)(C)C)[C@@H]1/C=C/c1ccccc1 | -59.1% [100 µM] (active) | 4.18% [100 µM] (active) | -57.5% [100 µM] (active) | -68.3% [100 µM] (active) | -45.5% [100 µM] (active) | -58.2% [100 µM] (active) | -66.7% [100 µM] (active) | -82.7% [100 µM] (active) | -75.9% [100 µM] (active) | -78.6% [100 µM] (active)
Cc1ccc(/C=C(\C#N)c2cc3ccccc3[nH]2)cc1 | 73.1% | 13.8% | 67.7% | 35.9% | 82.8% | 68.1% | 68.2% | 57.7% | 72.4% | 31.5%
Clc1ccc(/C=N\N2CCCCCC2)cc1 | 112% and 102% | 87.7% | 98% | 89.7% and 99.9% | 92% and 119% | 103% and 115% | 96.4% and 95.9% | 115% and 92% | 104% and 109% | 104% and 111%
C[N+]1=C(/C=C\C=C\c2ccccc2)C(C)(C)c2ccccc21 | 48.7% | 4.69% (active) | -17.8% (active) | 9.89% (active) | 38% | 38.5% | 72.4% | 8.59% (active) | 8.91% (active) | 20.5%
COc1ccc(-c2cc(-c3cccc(Cl)c3)c(C#N)c(=O)[nH]2)c(OC)c1 | 97.3% | 98.2% | 93.7% | 102% | 90.8% | 90% | 98.2% | 92.6% | 102% | 98.2%
CCOC(=O)C(=Cc1ccc(C#N)cc1)C(=O)OCC | 43.8% | 3.59% (active) | -10.9% (active) | 16.3% | -62.5% (active) | 28.1% | 95.3% | -49.9% (active) | 14.6% | 27%
Nc1nc2ccccc2c2c(=O)c3ccc(Cl)cc3sc12 | 97.5% | 90.7% | 107% | 91% | 111% | 95.2% | 101% | 106% | 105% | 94.5%
O=[N+]([O-])c1ccc2[nH]c3nccc(NCc4cccc(Cl)c4)c3c2c1 | 64.6% | 79.4% | 46.4% | 80.2% | 66.4% | 46.1% | 67.3% | 71.1% | 85.5% | 83.4%
COc1c(O)c(O)cc2c3c(oc12)CC(c1ccc2c(c1)OCO2)CC3=O (stereo not given) | 68.8% | 17.2% | 95.7% | 70.5% | 105% | 53.9% | 101% | 67.6% | 55.3% | 23.3%
CN(C)CCN1C(=O)c2c(c3c4ccccc4n4c3c3c2c2ccccc2n3C2CC(O)C(O)C4(C)O2)C1=O (stereo not given) | 16.9% | 11.4% | 23.5% | 58.4% | 29.9% | 35.2% | 8.95% (active) | 24.3% | 34.7% | 23.9%
Cc1ccc(-c2nc([P+](c3ccccc3)(c3ccccc3)c3ccccc3)c(Nc3ccccc3)o2)cc1 | 13.2% | 0.731% (active) | -44.1% (active) | -36.5% (active) | -31.7% (active) | 10.6% | -21% (active) | -76.6% (active) | -13.5% (active) | -40.4% (active)
O=C1C(c2c[nH]c3ccccc23)=C(c2coc3cc(Br)ccc23)C(=O)N1O | 107% | 93.8% | 107% | 85.9% | 105% | 98.6% | 95.3% | 106% | 100% | 101%
C=C(CN1CC=CCC1)[C@@H]1CC[C@]2(COC(C)=O)CC[C@]3(C)[C@H](CC[C@@H]4[C@@]5(C)CC[C@H](O)C(C)(C)[C@@H]5CC[C@]43C)[C@@H]12 | 102% | 91.7% | 113% | 112% | 109% | 106% | 105% | 96.8% | 99.4% | 97.4%
Cc1ccc(-c2nc3nc(-c4ccccc4)nc(N4CCCNCC4)c3o2)cc1 | -25.5% (active) | -76.4% (active) | -85.5% (active) | -86.9% (active) | -73.2% (active) | -26.3% (active) | -87.3% (active) | -88.5% (active) | 4.04% (active) | -93.9% (active)
CC1=CC(C)(C)NC(=S)N1c1ccc(Cl)cc1 | 105% and 110% | 97.7% and 92.6% | 99.7% | 101% and 99.3% | 104% and 121% | 101% and 100% | 101% and 111% | 98.7% and 106% | 98.6% and 105% | 102% and 95%
